# In PubChem BioAssay (Tox21):
# Records with an inconclusive call do not appear. A call without a number means that no potency is given here. Activity calls are given as the source filed them. The call rests on the fitted dose curve; in most records, active means well fitted activation curve with a large enough effect in the signal ratio in the repeat runs (not every such curve was filed as active); inconclusive means weak or mixed curves, or effect the other way; inactive means no such curve, though single readings can be large or run the other way; the % refers to the signal ratio.
# Assay: qHTS assay for small molecule agonists of the antioxidant response element (ARE) signaling pathway (AID 743202)
# Settings: HepG2 ARE-bla reporter, beta-lactamase FRET, 16 h; series mostly up to 73.3 µM
# Description: U.S. Tox21 Program National Center for Advancing Translational Sciences [NCATS] NIH Chemical Genomics Center [NCGC] U.S. Environmental Protection Agency [EPA] National Institutes of Environmental Health Sciences [NIEHS] National Toxicology Program [NTP] U.S. Food and Drug Administration [FDA] Tox21 Assay Overview: Oxidative stress has been implicated in the pathogenesis of a variety of diseases ranging from cancer to neurodegeneration. The antioxidant response element (ARE) signaling pathway plays an important role in the amelioration of oxidative stress. The CellSensor ARE-bla HepG2 cell line (Invitrogen) can be used for analyzing the Nrf2/antioxidant response signaling pathway. Nrf2 (NF-E2-related factor 2) and Nrf1 are transcription factors that bind to AREs and activate these genes. The CellSensor ARE-bla Hep G2 cell line contains a beta-lactamase reporter gene under control of the Antioxidant Response Element (ARE) stably integrated into HepG2 cells. The activation of the report gene under culture conditions can be detected by fluorescence intensity. This cell line has been used to screen the Tox21 10K compound library to identify agonists that induce oxidative stress.
# Tox21 Assay Protocol Summary: The ARE-bla cells were dispensed at 2,000 cells/5 ul/well in 1536-well black wall/clear bottom plates using a Multidrop dispenser. After the assay plates were incubated at a 37 C/5% CO2 incubator for 5 hours, 23 nL of compounds dissolved in DMSO, positive controls or DMSO only was transferred to the assay plate by a pin tool. The plates were incubated at 37 C for 16 hours. After 1 uL of LiveBLAzer B/G FRET substrate was added using a Flying Reagent Dispenser, the plates were incubated at room temperature for 2 hours, and fluorescence intensity was measured by an Envision plate reader.
# Potency means the concentration at half of the fitted maximal effect.
row,Compound,Potency
1,Nc1nc(N)nc(-c2ccccc2)n1,inactive
2,CN(C)c1ccc(Cc2ccc(N(C)C)cc2)cc1,inactive
3,CC(O)CC(C)(C)O (stereo not given),inactive
4,NCCNCCN,inactive
5,CC(C)CCCCCCCOC(=O)CCCCC(=O)OCCCCCCCC(C)C,inactive
6,Cc1ccc(C(C)C)c(O)c1,inactive
7,O=C(OCC1CCC2OC2C1)C1CCC2OC2C1 (stereo not given),inactive
8,COCCOC(=O)c1ccccc1C(=O)OCCOC,inactive
9,C=CCCCCCCCCC(=O)O,inactive
10,CC(C)(Oc1ccc(CCNC(=O)c2ccc(Cl)cc2)cc1)C(=O)O,inactive
11,COc1ccc(CCC(C)=O)cc1,inactive
12,CCc1ccccc1CC,inactive
13,COc1cc(OC)c(C(=O)CCCN2CCCC2)c(OC)c1,inactive
14,O=C(O)CCCCCCCCC(=O)O,inactive
15,C=C(C)CNCC,inactive
16,CC(=O)CC(C)(C)O,inactive
17,Cc1ccc2ncccc2c1,inactive
18,CN1C(=O)CC[C@H]1c1cccnc1,inactive
19,CC(C)=CCl,inactive
20,CCCCC(C=O)CC (stereo not given),inactive

row,Compound,Potency
1,O=C(O)/C=C/C(=O)O,inactive
2,N[C@H](Cc1c[nH]c2ccccc12)C(=O)O,inactive
3,CCCCCCCO,inactive
4,O=C1CCCC1,inactive
5,CC(C)(C#N)c1cc(Cn2cncn2)cc(C(C)(C)C#N)c1,inactive
6,CC(C)CC(=O)CC(C)CC(C)C (stereo not given),inactive
7,CC(=O)OC1CC(C)OC(C)O1 (stereo not given),inactive
8,CCNC(=S)NCC,inactive
9,C=CC(=O)OCCC(=O)O,9.69 µM (active)
10,COc1ccccc1OCC(O)CO (stereo not given),inactive
11,CN/C(=C\[N+](=O)[O-])NCCSCc1csc(CN(C)C)n1,inactive
12,C[C@]12CCC(=O)C=C1CC[C@@H]1[C@@H]2[C@@H](O)C[C@@]2(C)[C@H]1CC[C@]2(O)C(=O)CO,inactive
13,C=CCc1ccc(OC)c(OC)c1,inactive
14,OCc1ccccc1,inactive
15,CC(=O)Oc1ccc(C)cc1,inactive
16,CCCCCCCCCCN,inactive
17,CSc1ccc(Cl)cc1,inactive
18,Brc1ccc(Br)c(Br)c1,inactive
19,C=Cc1ccc(C)cc1,inactive
20,COC(=O)CCCC(=O)OC,inactive
